39 sequences from the supplement of paper PMC6555819 can be followed below.

The subject of the first test is PPARg DBDmut IVT, anti-PPARg (DBD mutation: PPARg1 K132A/R137A, NR concentration 270 nM). Kind of test: PBM binding z-score (relative to random genomic background probes); higher = stronger binding; sequences stand for … in GC…GCGATTGACAGCGTAGAATGAAGG
The method in brief:
(§1)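 Random background probes are the reference for binding z-scores. These scores derive from regression-normalized fluorescence on custom Agilent 4×180K protein-binding microarrays incubated 1 h with ligand-free nuclear receptor dimers. Binding was detected with antibodies against each partner (one per run).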
In turn, TCGAGTAGGTTACCAATGGGGCAGTCAGCTTTCT returned a PBM binding z-score of -1.01.
GGAACGAGGGAAAAGTTGATAGCATCTGTCGACG displayed a PBM binding z-score of -1.13.
On the same count and under the same terms, for ATATGTAGGTTATCGGGTCATTCCGTTTGCGCAT the value was 2.25; for AGAATGAGGTTCCCAAAGATCAGGGAAACGCTTG, 0.173.
CCTACTGGGCCAAGGTCATTGATCAGTCAAAGCA yielded a PBM binding z-score of -1.03.
Take ATCTCTAGGTAAAAAGTTCAGTGAAAGAGAGGAC: the PBM binding z-score stood at 0.995.
Sequence CCTTACGGGTCACTCCAGATTATAGCATCGGAGT returned a PBM binding z-score of 0.192.
The same measure, in the same setting: as for AGTCAAAGTTCATCTAGGCAACGTAAGATATGCT, the figure is 0.857; as for TAGCCTAGGTCAGTCAGGGGCCAGTATAGAAAGC, -0.431; as for CCGACTGGGGCAGAAAGGTTACCACACCATCCGG, -0.799.
In the case of ATATGTAGGTTACATCTGGGTCATTCAGGCTATG, the PBM binding z-score was determined as 1.93.
Take TCAGACAGATGAAGGTAACTCAGGTACGCAGTCG: the PBM binding z-score was -0.478.
Still for that read-out and setting: for CTCGAAAGGTCGGTTAAGGTGAGTATACGGATAA the value was 0.287; for TCGAGTAGGTTAGGGGCATTCTGAATGGCGTCGA, -0.137; for GATACAGGGTCAAGGCCGGAGTACGCGTATTGAT, 0.122.
GCTGCTAGGTCAACTGATGGTCAGTTAAAGCTCG: the PBM binding z-score was -0.331.
In the case of ACTAGCAGGCCAAGTTTGGGCCACTCAAACAAAG, the PBM binding z-score was -0.696.

In another test the test system is PPARg homodimer (NR concentration 180 nM). The test is described as above. An outline of the steps: as §1
The sequence AGTCAAAGTTCATCCAGGTAACGTAAGATATGCT came in with a PBM binding z-score of 2.63.
In the case of CTCGAAAGGTCGGTTGAGGTGAGTAGACGGATAA, the PBM binding z-score was found to be 0.919.
CCTTACGGGTCACGAGGTTATAGGACGACGAGCG: the PBM binding z-score amounted to 1.95.
As to ATCGAAAGGTCGACGAGGTGACTATACACCGTTT, the PBM binding z-score came to 1.89.
In turn, AGAATGAGGTTACGAAAGATCAGGGAAACGCTTG had a PBM binding z-score of 0.0598.
Same read-out and setting: for TCTGCTAGGTTAACGATGGTCAGCTAATCTGCTA the value was -1.29; for ATCGAAAGGTCGACGAGGTGAGTATTCACCGTTT, 0.854; for ATATGTAGGTAAGCTGGGGTCATTCAGACTAGGC, 1.48.
In turn, CATACAGGGTCAGCTAGCCCAGAGTAGGGACGGC came in with a PBM binding z-score of 1.48.
On to ATCGAAAGATCGAGGTGAGTATAGAGAAAGGGAA, for which the PBM binding z-score was -0.144.
TCTATTAGTTAAAGGGCAACCGACGAGTCCGTTT yielded a PBM binding z-score of 1.7.
As to CCTATTATTTGACCATAAGGGCAACCGAAGCTCG, the PBM binding z-score turned out to be 3.21.
AATACACGGTCATCGTAGGCCAGAGTACGCACAG returned a PBM binding z-score of 0.841.
Turning to CGTCCAAGGGCAAAGGTCAGTGAAGAGATGACGG, the PBM binding z-score came to 1.99.
The same measure, in the same setting: for CCTTACGGGTCACAAGGTTATAGCACGACGAGCG the value was 2.41.
Sequence GCGACTGGGGCATCAGCAGGTTCCCATAACTTAA yielded a PBM binding z-score of -0.276.
In the case of AGAACGAGGGCACGCTGAGTTTATAGCAGAGTAG, the PBM binding z-score is 0.761.
GATACAGGGTCAAGGCCAGATTACGCGTATTGAT showed a PBM binding z-score of 3.72.
Still for that read-out and setting: for ATACCAAGGTGAACGTGAGGTCGTTGATACTAAC the value was 1.83; for CCTGCTAGGTCTTGGTCAGCTAATCTACAGTATG, -0.24.
Still for that read-out and setting: for GCTTGTAGATCAAGGTTACGAAAGACTAAGCTAA the value was 0.354.
CCTGCTAGGTCATGGTCAGCTACTCTACAGTATG yielded a PBM binding z-score of 1.41.
For the sequence TCGAGTAGGTTACCAATGGGGCAGTCAGCTTTCT, the PBM binding z-score is -0.432.
The sequence GGAACGAGGGAAAAGTTGATAGCATCTGTCGACG registered a PBM binding z-score of -0.562.
Regarding ATATGTAGGTTATCGGGTCATTCCGTTTGCGCAT, the PBM binding z-score was 2.58.
As for AGAATGAGGTTCCCAAAGATCAGGGAAACGCTTG, the PBM binding z-score worked out at 0.224.
CCTACTGGGCCAAGGTCATTGATCAGTCAAAGCA yielded a PBM binding z-score of 1.27.
The sequence ATCTCTAGGTAAAAAGTTCAGTGAAAGAGAGGAC returned a PBM binding z-score of 1.73.
Same read-out and setting: for CCTTACGGGTCACTCCAGATTATAGCATCGGAGT the value was 1.74.
For the sequence AGTCAAAGTTCATCTAGGCAACGTAAGATATGCT, the PBM binding z-score is 2.59.
Turning to TAGCCTAGGTCAGTCAGGGGCCAGTATAGAAAGC, the PBM binding z-score was 0.236.
With CCGACTGGGGCAGAAAGGTTACCACACCATCCGG, the PBM binding z-score was found to be 0.71.
ATATGTAGGTTACATCTGGGTCATTCAGGCTATG: the PBM binding z-score turned out to be 1.95.
On the same count and under the same terms, for TCAGACAGATGAAGGTAACTCAGGTACGCAGTCG the value was 0.326; for CTCGAAAGGTCGGTTAAGGTGAGTATACGGATAA, 1.69.
The sequence TCGAGTAGGTTAGGGGCATTCTGAATGGCGTCGA came in with a PBM binding z-score of 0.496.
GATACAGGGTCAAGGCCGGAGTACGCGTATTGAT: the PBM binding z-score stood at 1.8.
GCTGCTAGGTCAACTGATGGTCAGTTAAAGCTCG gave a PBM binding z-score of 1.79.
ACTAGCAGGCCAAGTTTGGGCCACTCAAACAAAG gave a PBM binding z-score of -1.66.

The test system of another test is PXR:RXRa (NR concentration 270 nM, RXRa partner concentration 90 nM). The test is described as above. The method in brief:
as §1
AGTCAAAGTTCATCCAGGTAACGTAAGATATGCT registered a PBM binding z-score of 5.26.
Turning to CTCGAAAGGTCGGTTGAGGTGAGTAGACGGATAA, the PBM binding z-score is 3.03.
Consider CCTTACGGGTCACGAGGTTATAGGACGACGAGCG, for which the PBM binding z-score came to 4.53.
Still for that read-out and setting: for ATCGAAAGGTCGACGAGGTGACTATACACCGTTT the value was 3.44; for AGAATGAGGTTACGAAAGATCAGGGAAACGCTTG, 1.44.
As for TCTGCTAGGTTAACGATGGTCAGCTAATCTGCTA, the PBM binding z-score was -0.232.
For ATCGAAAGGTCGACGAGGTGAGTATTCACCGTTT, the PBM binding z-score was 2.94.
With ATATGTAGGTAAGCTGGGGTCATTCAGACTAGGC, the PBM binding z-score is 6.07.
Same read-out and setting: as for CATACAGGGTCAGCTAGCCCAGAGTAGGGACGGC, the figure is 2.1; as for ATCGAAAGATCGAGGTGAGTATAGAGAAAGGGAA, -0.176.
The same measure, in the same setting: for TCTATTAGTTAAAGGGCAACCGACGAGTCCGTTT the value was 1.32; for CCTATTATTTGACCATAAGGGCAACCGAAGCTCG, 0.9; for AATACACGGTCATCGTAGGCCAGAGTACGCACAG, 0.356.
In turn, CGTCCAAGGGCAAAGGTCAGTGAAGAGATGACGG registered a PBM binding z-score of 4.76.
CCTTACGGGTCACAAGGTTATAGCACGACGAGCG showed a PBM binding z-score of 3.87.
As to GCGACTGGGGCATCAGCAGGTTCCCATAACTTAA, the PBM binding z-score was -0.549.
Same read-out and setting: for AGAACGAGGGCACGCTGAGTTTATAGCAGAGTAG the value was 3.96; for GATACAGGGTCAAGGCCAGATTACGCGTATTGAT, 4.43; for ATACCAAGGTGAACGTGAGGTCGTTGATACTAAC, 4.23.
Consider CCTGCTAGGTCTTGGTCAGCTAATCTACAGTATG, for which the PBM binding z-score is -0.552.
GCTTGTAGATCAAGGTTACGAAAGACTAAGCTAA displayed a PBM binding z-score of 0.724.
As for CCTGCTAGGTCATGGTCAGCTACTCTACAGTATG, the PBM binding z-score was determined as 0.866.
Consider TCGAGTAGGTTACCAATGGGGCAGTCAGCTTTCT, for which the PBM binding z-score is -0.103.
For GGAACGAGGGAAAAGTTGATAGCATCTGTCGACG, the PBM binding z-score was -0.557.
ATATGTAGGTTATCGGGTCATTCCGTTTGCGCAT showed a PBM binding z-score of 3.12.
Same read-out and setting: as for AGAATGAGGTTCCCAAAGATCAGGGAAACGCTTG, the figure is -0.152; as for CCTACTGGGCCAAGGTCATTGATCAGTCAAAGCA, 3.3; as for ATCTCTAGGTAAAAAGTTCAGTGAAAGAGAGGAC, 1.56.
CCTTACGGGTCACTCCAGATTATAGCATCGGAGT came in with a PBM binding z-score of 2.59.
Regarding AGTCAAAGTTCATCTAGGCAACGTAAGATATGCT, the PBM binding z-score came out at 5.11.
Turning to TAGCCTAGGTCAGTCAGGGGCCAGTATAGAAAGC, the PBM binding z-score is 0.48.
Regarding CCGACTGGGGCAGAAAGGTTACCACACCATCCGG, the PBM binding z-score was determined as 0.929.
In turn, ATATGTAGGTTACATCTGGGTCATTCAGGCTATG showed a PBM binding z-score of 2.11.
As to TCAGACAGATGAAGGTAACTCAGGTACGCAGTCG, the PBM binding z-score amounted to 0.521.
As for CTCGAAAGGTCGGTTAAGGTGAGTATACGGATAA, the PBM binding z-score amounted to 2.61.
The same measure, in the same setting: as for TCGAGTAGGTTAGGGGCATTCTGAATGGCGTCGA, the figure is 0.244; as for GATACAGGGTCAAGGCCGGAGTACGCGTATTGAT, 3.56; as for GCTGCTAGGTCAACTGATGGTCAGTTAAAGCTCG, 1.64.
As for ACTAGCAGGCCAAGTTTGGGCCACTCAAACAAAG, the PBM binding z-score is -0.855.
